Eight molecules from ChEMBL document CHEMBL3988442, “University of Dundee, Small-Polar-MMV Screening Library” (2021) can be followed below.

For some of these results: Potency and affinity values are given separately.

What all share (design): scale not given: direction of the effect not stated beside the values
For assay [1], the target named is Protein translocase subunit SecA (Escherichia coli (strain K12)) (UniProt P10408). Description: Assay to Identify E. coli SecA ATPase Inhibitors. The assay is classed as functional. The following applies: 30 µM.
The target in assay [2] is T1, Ubiquitin-activating enzyme e1, putative (Leishmania donovani (strain BPK282A1)) (UniProt E9BSI1).
T1 sequence (whole entry): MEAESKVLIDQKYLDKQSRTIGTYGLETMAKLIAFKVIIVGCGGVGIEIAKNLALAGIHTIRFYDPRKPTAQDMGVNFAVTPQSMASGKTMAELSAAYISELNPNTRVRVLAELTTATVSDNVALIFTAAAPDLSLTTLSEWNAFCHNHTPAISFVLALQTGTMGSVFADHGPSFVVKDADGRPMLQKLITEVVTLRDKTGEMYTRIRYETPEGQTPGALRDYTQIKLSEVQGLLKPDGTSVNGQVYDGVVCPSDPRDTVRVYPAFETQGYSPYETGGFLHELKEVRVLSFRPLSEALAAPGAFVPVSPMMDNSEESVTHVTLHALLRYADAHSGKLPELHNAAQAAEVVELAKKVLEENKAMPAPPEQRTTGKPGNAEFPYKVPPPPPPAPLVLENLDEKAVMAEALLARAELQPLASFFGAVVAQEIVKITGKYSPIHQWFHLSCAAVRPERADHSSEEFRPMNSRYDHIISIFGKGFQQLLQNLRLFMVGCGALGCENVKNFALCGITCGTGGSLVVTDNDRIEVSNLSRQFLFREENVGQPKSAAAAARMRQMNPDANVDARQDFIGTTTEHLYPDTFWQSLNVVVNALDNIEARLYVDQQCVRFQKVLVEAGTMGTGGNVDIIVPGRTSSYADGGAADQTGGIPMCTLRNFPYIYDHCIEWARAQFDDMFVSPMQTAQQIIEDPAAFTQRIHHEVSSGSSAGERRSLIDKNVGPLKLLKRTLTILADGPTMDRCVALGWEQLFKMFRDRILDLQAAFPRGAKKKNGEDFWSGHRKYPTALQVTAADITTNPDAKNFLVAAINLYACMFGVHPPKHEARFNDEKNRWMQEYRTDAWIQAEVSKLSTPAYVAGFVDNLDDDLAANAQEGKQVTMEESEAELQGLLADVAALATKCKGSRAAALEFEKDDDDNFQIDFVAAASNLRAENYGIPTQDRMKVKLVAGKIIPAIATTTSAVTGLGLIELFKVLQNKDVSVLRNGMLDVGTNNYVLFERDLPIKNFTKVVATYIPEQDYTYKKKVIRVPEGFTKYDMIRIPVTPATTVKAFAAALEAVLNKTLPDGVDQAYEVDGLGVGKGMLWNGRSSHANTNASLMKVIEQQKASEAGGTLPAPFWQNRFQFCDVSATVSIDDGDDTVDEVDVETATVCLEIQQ
Description: Leishmania donovani Ubiquitin Activating Enzyme (LdE1). The assay is classed as functional. The following applies: 30 µM.

Assay [3] has as its target AMP-activated protein kinase, AMPK (Homo sapiens) (UniProt P54646+O43741+P54619+Q9UGJ0+Q9Y478+Q13131+Q9UGI9). Kind of assay: AMP-dependent Kinase enzyme assay. An in vitro enzyme assay that detects ADP turnover that is directly proportional to AMPK activity. This uses naive AMPK that is activated during the assay with MK-8722. Format: functional. To be noted: 30 µM.
Assay [4] addresses Sialic acid-binding Ig-like lectin 9 (Homo sapiens) (UniProt Q9Y336). Kind of assay: Hs-Siglec9 ALPHAscreen SOP 20170721. The following applies: 10 µM. A general note: Bead proximity is the source of the signal in Alpha formats.
In a further assay the test system is Trypanosoma cruzi. Kind of assay: Trypanosoma cruzi phosphomannomutase and mannose-1-phosphate guanylyltransferase assay. Format: functional. To be noted: 10 µM.
For assay [5], the target named is T2, Arginase-2, mitochondrial (Homo sapiens) (UniProt P78540).
T2 sequence (whole entry): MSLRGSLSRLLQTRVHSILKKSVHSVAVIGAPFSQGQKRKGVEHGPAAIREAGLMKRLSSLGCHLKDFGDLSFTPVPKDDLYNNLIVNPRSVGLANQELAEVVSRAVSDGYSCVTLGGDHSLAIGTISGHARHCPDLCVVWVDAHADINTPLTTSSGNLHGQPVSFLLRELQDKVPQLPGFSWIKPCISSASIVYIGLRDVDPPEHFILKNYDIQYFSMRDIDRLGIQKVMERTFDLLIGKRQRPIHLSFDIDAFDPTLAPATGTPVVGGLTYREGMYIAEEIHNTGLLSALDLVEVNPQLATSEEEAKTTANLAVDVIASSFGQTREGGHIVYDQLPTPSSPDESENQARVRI
Kind of assay: in vitro enzyme assay to detect the production of urea directly proportional to the activity of Arginase II. Note: in the data most compounds retested in dose-response had high values. Format: functional. To be noted: 33.3 µM.

For assay [6], the target named is T3, Proteasome subunit beta (Trypanosoma cruzi) (UniProt O96673).
T3 sequence (whole entry): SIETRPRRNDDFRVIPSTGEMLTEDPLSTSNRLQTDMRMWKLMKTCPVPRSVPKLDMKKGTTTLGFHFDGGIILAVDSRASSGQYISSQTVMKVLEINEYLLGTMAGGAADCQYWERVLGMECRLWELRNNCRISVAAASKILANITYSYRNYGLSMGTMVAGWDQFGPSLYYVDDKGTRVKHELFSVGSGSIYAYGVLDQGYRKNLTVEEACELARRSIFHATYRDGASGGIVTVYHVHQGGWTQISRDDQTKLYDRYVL
Kind of assay: Trypanosoma cruzi proteasome chymotrypsin-like activity (TcProtChymo) assay. Note: in the data most compounds retested in dose-response had high values. The assay is classed as functional. To be noted: 9.37 µM.

The species entered for another assay is Homo sapiens. Kind of assay: To identify inhibition of the IFN signalling (Jak-Stat) pathway via expression of an eGFP reporter gene under the control of an IFN-stimulated response element (ISRE) containing MxA promoter. The assay is classed as functional. To be noted: 30 µM. (In a reporter assay the amount or activity of a reporter protein is the signal.)

In assay [7] the target is T4, Tyrosyl-tRNA synthetase, putative (Trypanosoma cruzi (strain CL Brener)) (UniProt Q4DSP6).
T4 sequence (whole entry): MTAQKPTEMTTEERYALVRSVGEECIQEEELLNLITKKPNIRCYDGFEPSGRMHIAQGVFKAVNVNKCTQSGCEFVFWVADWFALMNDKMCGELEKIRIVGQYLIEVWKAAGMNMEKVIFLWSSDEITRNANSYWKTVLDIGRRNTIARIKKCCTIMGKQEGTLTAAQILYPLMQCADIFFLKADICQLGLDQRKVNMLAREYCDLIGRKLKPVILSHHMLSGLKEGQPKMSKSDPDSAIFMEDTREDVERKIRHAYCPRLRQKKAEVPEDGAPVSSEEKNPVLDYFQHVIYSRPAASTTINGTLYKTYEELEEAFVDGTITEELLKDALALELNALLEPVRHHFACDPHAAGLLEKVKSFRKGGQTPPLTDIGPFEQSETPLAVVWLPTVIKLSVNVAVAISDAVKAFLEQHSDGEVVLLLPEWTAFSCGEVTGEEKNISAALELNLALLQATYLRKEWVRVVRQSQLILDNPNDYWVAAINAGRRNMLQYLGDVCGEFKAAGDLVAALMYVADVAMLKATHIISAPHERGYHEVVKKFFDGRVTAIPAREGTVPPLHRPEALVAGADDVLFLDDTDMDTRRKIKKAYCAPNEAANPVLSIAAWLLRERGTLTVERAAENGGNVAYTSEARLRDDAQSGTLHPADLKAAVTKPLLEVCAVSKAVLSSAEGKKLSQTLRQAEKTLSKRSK
Description: Trypanosoma cruzi tyrosyl tRNA synthetase (TcYRS) _High Tyrosine SOP. Note: in the data most compounds retested in dose-response had high values. The assay is classed as functional. To be noted: 30 µM.

Assay [8] deals with T4, Tyrosyl-tRNA synthetase, putative (Trypanosoma cruzi (strain CL Brener)). Kind of assay: Trypanosoma cruzi tyrosyl tRNA synthetase (TcYRS) SOP. To be noted: 30 µM. The assay is classed as functional.
Assay [9] has as its target Chromo domain-containing protein 1 (Saccharomyces cerevisiae (strain ATCC 204508 / S288c) (Baker's yeast)) (UniProt P32657). Kind of assay: ScCHD-1 Enzyme Inhibition Assay. Note: in the data most compounds retested in dose-response had high values. The assay is classed as functional. To be noted: 30 µM.

Chain of Sialic acid-binding Ig-like lectin 9 (Homo sapiens) (Q9Y336 whole entry): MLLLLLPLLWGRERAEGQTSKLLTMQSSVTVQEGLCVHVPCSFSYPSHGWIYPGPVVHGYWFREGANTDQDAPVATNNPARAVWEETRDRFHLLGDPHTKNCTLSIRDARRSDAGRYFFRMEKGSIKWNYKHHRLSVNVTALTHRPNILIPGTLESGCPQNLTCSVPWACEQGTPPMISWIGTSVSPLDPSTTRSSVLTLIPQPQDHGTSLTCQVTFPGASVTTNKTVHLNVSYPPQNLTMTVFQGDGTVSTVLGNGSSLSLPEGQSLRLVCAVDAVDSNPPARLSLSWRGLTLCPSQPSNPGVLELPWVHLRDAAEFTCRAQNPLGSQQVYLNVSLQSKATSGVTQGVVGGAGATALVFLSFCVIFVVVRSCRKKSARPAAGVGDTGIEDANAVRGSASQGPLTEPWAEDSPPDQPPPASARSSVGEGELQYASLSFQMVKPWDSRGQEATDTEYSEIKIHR
Chain of Protein translocase subunit SecA (Escherichia coli (strain K12)) (P10408 whole entry): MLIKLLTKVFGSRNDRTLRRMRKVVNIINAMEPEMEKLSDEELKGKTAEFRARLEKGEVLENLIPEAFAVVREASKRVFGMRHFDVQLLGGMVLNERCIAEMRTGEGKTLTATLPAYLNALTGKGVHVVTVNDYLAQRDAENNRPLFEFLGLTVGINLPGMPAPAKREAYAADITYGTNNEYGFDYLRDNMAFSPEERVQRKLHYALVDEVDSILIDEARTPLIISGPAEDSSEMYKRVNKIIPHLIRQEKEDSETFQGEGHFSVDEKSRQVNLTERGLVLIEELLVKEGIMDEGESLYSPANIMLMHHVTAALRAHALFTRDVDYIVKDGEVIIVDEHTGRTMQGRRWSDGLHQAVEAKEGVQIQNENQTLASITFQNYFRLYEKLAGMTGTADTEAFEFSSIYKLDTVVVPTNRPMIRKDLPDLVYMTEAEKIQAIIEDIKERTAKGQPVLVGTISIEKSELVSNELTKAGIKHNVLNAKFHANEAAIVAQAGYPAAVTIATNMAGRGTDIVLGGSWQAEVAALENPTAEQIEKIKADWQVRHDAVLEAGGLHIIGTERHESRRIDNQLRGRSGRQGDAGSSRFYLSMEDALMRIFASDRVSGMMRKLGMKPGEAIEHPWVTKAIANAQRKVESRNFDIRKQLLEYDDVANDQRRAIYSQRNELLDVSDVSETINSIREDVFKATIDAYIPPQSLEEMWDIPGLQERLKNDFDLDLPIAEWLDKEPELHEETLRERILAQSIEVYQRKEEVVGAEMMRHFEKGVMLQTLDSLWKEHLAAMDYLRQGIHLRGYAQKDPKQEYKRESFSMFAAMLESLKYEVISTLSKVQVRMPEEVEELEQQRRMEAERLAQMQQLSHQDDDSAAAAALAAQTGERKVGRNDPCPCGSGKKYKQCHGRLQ
Chain of Chromo domain-containing protein 1 (Saccharomyces cerevisiae (strain ATCC 204508 / S288c) (Baker's yeast)) (P32657 whole entry, the tested form may be a part): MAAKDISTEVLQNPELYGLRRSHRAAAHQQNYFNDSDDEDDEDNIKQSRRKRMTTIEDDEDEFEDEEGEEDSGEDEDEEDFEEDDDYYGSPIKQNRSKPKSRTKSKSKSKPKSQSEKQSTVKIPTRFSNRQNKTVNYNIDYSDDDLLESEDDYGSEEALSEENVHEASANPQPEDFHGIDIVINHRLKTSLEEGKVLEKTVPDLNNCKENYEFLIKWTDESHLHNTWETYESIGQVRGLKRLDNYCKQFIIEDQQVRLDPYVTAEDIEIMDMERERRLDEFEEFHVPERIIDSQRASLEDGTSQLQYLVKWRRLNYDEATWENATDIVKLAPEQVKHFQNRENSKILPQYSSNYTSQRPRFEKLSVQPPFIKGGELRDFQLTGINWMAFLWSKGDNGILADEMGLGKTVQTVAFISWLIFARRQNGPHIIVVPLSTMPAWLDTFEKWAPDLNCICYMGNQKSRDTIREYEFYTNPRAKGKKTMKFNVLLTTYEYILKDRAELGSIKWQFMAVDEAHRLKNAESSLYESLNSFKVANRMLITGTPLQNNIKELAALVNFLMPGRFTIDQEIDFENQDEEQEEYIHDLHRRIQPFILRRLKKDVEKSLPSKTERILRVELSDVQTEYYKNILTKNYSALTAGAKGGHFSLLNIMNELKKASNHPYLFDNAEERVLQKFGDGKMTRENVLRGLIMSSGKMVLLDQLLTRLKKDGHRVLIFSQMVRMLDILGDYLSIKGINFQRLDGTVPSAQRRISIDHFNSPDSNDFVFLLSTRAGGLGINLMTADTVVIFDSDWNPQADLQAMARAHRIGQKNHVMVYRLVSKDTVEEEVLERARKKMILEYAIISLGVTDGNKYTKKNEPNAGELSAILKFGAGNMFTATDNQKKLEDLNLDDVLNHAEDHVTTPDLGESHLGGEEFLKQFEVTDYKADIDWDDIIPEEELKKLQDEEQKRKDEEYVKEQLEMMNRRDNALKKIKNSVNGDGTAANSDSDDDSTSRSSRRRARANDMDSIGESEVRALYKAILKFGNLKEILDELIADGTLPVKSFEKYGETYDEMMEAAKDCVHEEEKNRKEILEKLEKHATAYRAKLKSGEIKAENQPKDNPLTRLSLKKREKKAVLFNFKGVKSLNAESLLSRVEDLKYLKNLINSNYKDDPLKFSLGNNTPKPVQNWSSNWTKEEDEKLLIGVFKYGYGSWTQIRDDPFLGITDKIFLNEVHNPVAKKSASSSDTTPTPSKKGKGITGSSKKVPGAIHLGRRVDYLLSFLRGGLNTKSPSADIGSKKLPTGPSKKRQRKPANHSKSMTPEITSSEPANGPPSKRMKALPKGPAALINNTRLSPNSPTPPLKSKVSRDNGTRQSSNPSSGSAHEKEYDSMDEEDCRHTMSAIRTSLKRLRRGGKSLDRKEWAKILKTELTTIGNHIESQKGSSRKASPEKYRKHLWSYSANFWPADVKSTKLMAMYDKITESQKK

Regarding `O=c1c2ccccc2nc2n1CCN(Cc1cccs1)CC2`, the Percent Effect in [1] was -2.59%; in assay [2] it was 20.3%; in assay [3], 9.44%; in assay [4], 0.538%; in the assay on Trypanosoma cruzi, 1.98%; in assay [5], -4.41%. Also, the Percent Effect in [6] is 17%; in the assay listed under Homo sapiens, 23.7%; in [7] it was 5.38%; in assay [8] it was 14.3%; in assay [9], -12.4%.

For the molecule `CNc1nc(CNC(=O)Nc2cccc(F)c2C)cs1`, the Percent Effect in assay [1] is -0.623%; in assay [2], -2.63%; in assay [3] it was -1.93%; in assay [4], 5.4%; in the assay on Trypanosoma cruzi, -1.32%; in [5], 1.15%. Further, the Percent Effect is 5.18% in assay [6]; 8.24% in the assay listed under Homo sapiens; 1.47% in [7]; -2.44% in [8]; 5.82% in [9].

On to `COCCN1CCN(C(=O)c2ccncc2F)Cc2cccnc21`, for which the Percent Effect in assay [1] is 2.77%; in [2] it was 6.67%; in assay [3], 4.36%; in [4], -2.01%; with Trypanosoma cruzi it was -10.6%; in assay [5], -1.58%. For the same molecule, the Percent Effect in assay [6] was 20.3%; in the assay listed under Homo sapiens, 0.197%; in [7], 3.17%; in [8] it was -5.13%; in assay [9], -10.5%.

For `Nc1cc2c(nn1)CCN(C(=O)c1cccc3c1OCCO3)C2`, the Percent Effect is 0.377% in assay [1]; 2.6% in assay [2]; -2.26% in [3]; 6.77% in assay [4]; 8.24% in the assay with Trypanosoma cruzi; 0.356% in assay [5]. For the same molecule, the Percent Effect in assay [6] is 4.05%; in the assay listed under Homo sapiens, 10.7%; in assay [7] it was 5.83%; in [8], 12.2%; in [9] it was -10.5%.

As to `CC(=O)N1CCCC1C(=O)NCCOc1cc(C)cc(C)c1` (stereo not drawn), the Percent Effect in assay [1] is -7.33%; in assay [2], 7.79%; in assay [3], -4.76%; in [4] it was 10.6%; in the assay on Trypanosoma cruzi, 3.37%; in assay [5] it was -5.34%. For the same molecule, the Percent Effect in [6] was -7.43%; in the assay filed under Homo sapiens, -4.36%; in [7] it was 6.8%; in assay [8], 12.2%; in assay [9], -4.02%.

Take `Cc1nc2n(n1)CC(Nc1cc(C(F)(F)F)nc3ncnn13)CC2` (stereo not drawn): the Percent Effect in [1] was -4.34%; in assay [2], 5.48%; in assay [3], 10.2%; in assay [4] it was -0.512%; in the assay on Trypanosoma cruzi, 5.49%; in assay [5] it was -0.909%. The Percent Effect was 11.4% in assay [6]; -14.4% in the assay filed under Homo sapiens; 2.15% in [7]; 17.5% in [8]; -3.28% in assay [9].

For the molecule `CCOC(=O)CCNC(=O)N1CCN(c2nc3ccccc3n2C)CC1`, the Percent Effect is -1.65% in assay [1]; 10.4% in assay [2]; 1.91% in assay [3]; 4.46% in assay [4]; -5.42% with Trypanosoma cruzi; -266% in assay [5]. The Percent Effect was 12.2% in [6]; -4.19% in the assay filed under Homo sapiens; 2.12% in assay [7]; 16.7% in [8]; -7.17% in assay [9].

Take `Cn1cccc1C(=O)N[C@@H]1CN(CC2CC2)[C@@H]2COC[C@@H]21`: the Percent Effect was -2.02% in assay [1]; 5.33% in [2]; -1.14% in [3]; 25.9% in [4]; -7.14% in the assay with Trypanosoma cruzi; -54.7% in assay [5]. Besides, the Percent Effect in assay [6] is -2.73%; in the assay listed under Homo sapiens it was -2.91%; in assay [7], 1.04%; in assay [8], 7.5%; in assay [9] it was -7.28%.
